From PubChem BioAssay
In the library only some 4.7% were active in any assay of this set; here they are far more common.
DRD3 agonist – qHTS of D3 Dopamine Receptor Agonist: qHTS | D(3) dopamine receptor (Homo sapiens), P35462 | D3R DiscoveRx beta-arrestin cells, luminescence, 90 min | max activation, % | 410,000 compounds, 0.58% hits; in the data active = max activation above about 30%; also: 0% is about no effect
Target sequence (P35462 whole entry, looked up): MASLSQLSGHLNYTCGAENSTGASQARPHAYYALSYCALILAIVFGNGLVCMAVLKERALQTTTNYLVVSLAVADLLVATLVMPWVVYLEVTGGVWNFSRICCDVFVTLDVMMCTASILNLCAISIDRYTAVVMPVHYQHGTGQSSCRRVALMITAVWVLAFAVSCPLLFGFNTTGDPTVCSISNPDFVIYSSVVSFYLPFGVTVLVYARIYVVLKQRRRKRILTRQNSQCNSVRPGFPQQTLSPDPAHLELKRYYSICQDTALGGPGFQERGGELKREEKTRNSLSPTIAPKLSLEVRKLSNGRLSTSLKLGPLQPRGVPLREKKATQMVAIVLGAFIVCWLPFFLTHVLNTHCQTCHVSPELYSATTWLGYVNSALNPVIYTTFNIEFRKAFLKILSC
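Agonist mode: compounds and dopamine controls were applied to plated cells for 90 min at 37 degrees C after an overnight attachment at 1500 cells/well. Luminescent read-out followed 30 - 60 minutes at room temperature with DiscoveRx detection reagent.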
DRD3 antagonist – qHTS of D3 Dopamine Receptor Antagonist: qHTS | D(3) dopamine receptor (Homo sapiens), P35462 | max response, negative = inhibition, % | 360,000 compounds, 2.5% hits | D3R cells, DiscoveRx beta-arrestin luminescence, antagonist mode; stronger effect = lower value | AID 652054, 2013; in the data active = max response below about -50%; inconclusive = no clear call, values can overlap the other calls; also: % is scaled to controls: 0 for no effect and ±100 for the full control effect
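Cells plated overnight at 1500 cells/well, then exposed to library compounds with dopamine controls for 90 minutes at 37 degrees C. DiscoveRx reagent added for 30–60 minutes at room temperature; luminescence read, quantitative HTS format.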
S2 tox – Viability Counterscreen for Primary qHTS for Inhibitors of ATXN expression | S2 cells (HEK-293 line with an ATXN2-luciferase reporter) viability, CellTiter-Fluor protease fluorescence, 24 h | Potency, µM (doses to about 56.7 µM), usual class: cytotoxic | 400,000 compounds, 0.49% hits; also: potency is read from the fitted curve at half-maximal effect; nearly all actives have a fitted effect of over 40% in size
HepG2 viability – qHTS for Inhibitors of TGF-b: Cytotox Counterscreen. HepG2 CAGA-GFP viability, ATP luminescence, 18 h. Potency, µM (highest dose often 46.1 µM), without a hit: at the highest dose activity change, negative = cytotoxicity, most hits filed as cytotoxic. 410,000 compounds, 0.76% hits. AID 588856, 2011; also: potency is read from the fitted curve at half-maximal effect
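CellTiter-Glo luminescence gave cytotoxicity after 18 hours at 37 degrees C. The cells were HepG2 CAGA-GFP in 1% FBS DMEM, stimulated with 500 pg/mL TGF-beta after compound addition. %Activity was normalised to no-cell wells (complete cell-killing) and DMSO (no toxicity), and curves were fitted and classified.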
ATXN2 expr inh – Primary qHTS for Inhibitors of ATXN expression; HEK-293 ATXN2-luciferase reporter, luminescence, 24 h; Potency, µM (series often up to 57 µM), without a hit: at the top dose activity change, negative = inhibition, usual class: inhibitors; 360,000 compounds, 0.72% hits; also: potency is read from the fitted curve at half-maximal effect; % is scaled to controls: 0 for no effect and ±100 for the full control effect; nearly all actives have a fitted effect of over 55% in size
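qHTS (up to 57 uM final) was run with 24 h compound exposure of reporter cells at 37 °C. Each well was multiplexed: SteadyGlo luminescence measured ATXN2-luciferase expression after a fluorogenic Gly-Phe-AFC viability readout (25 uM final).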
TGFb inhibitor – qHTS for Inhibitors of TGF-b | HepG2 CAGA-GFP TGF-b/SMAD3 reporter, GFP fluorescence, 18 h; TGF-beta stimulated, 500 pg/mL final | 410,000 compounds, 1.2% hits | Potency, µM (highest dose often 46.1 µM), inactives show at the highest dose activity, negative = inhibition, most hits filed as inhibitors; also: potency is read from the fitted curve at half-maximal effect; % is scaled to controls: 0 for no effect and ±100 for the full control effect; nearly all actives have a fitted effect of over 65% in size
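HEPG2 CAGA-GFP, 1000 cells/well; 2 h settle, 37 C; cpd via pin tool; TGF-b 500 pg/mL final; 18 h, 37 C; GFP imaging ex488/em500-530; %Activity normalised to -TGF-b and +DMSO controls; CRC fit, curve class.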
* = called active by the depositor; i = inactive; ? = inconclusive; / = no result given; ! = repeats disagree. Unless noted, calls follow the shape of the dose curve; as a rule, active = well fitted curve in the direction sought with a large enough effect; inconclusive = small, poorly fitted or top-dose-only effect, or another doubt; inactive = no such curve, though single readings can be large; an effect the other way counts as inactive or inconclusive.

SMILES | DRD3 agonist | DRD3 antagonist | S2 tox | HepG2 viability | ATXN2 expr inh | TGFb inhibitor
Clc1ccc2nnnc(-c3ccccc3)c2c1 | -3 | 4 | ? | 31% | 15µM* | ?
CN(C)CCCOc1ccc(Cl)cc1Br | -29 | ? | i | -13% | -19% | -14%
COc1cc(O)c(C(CCN2CCN(c3ccccc3)CC2)c2ccc3c(c2)OCO3)c(OC)c1 (centres undefined) | -63 | -108* | i | -12% | 2% | ?
CC(C)n1cnc2c(NCc3ccccc3)cc(N[C@H](C)CO)cc21 | -11 | ? | 0.89µM* | 0.63µM* | 1.1µM* | ?
Nc1nc(Nc2ccc(Cl)cc2)nc2ccccc12 | -3 | 9 | i | -48% | 45% | 18µM*
CC1Cc2ccccc2N1S(=O)(=O)c1cccc(C(=O)NCc2ccncc2)c1 (centres undefined) | 6 | 15 | i | -31% | -13% | ?
CC(NC(=O)C1CC1)c1nnc2n1CCN(Cc1cccc(F)c1F)CC2 (centres undefined) | / | / | i | / | / | /
CCOCCc1nnc(NC(=O)Cc2c(F)cccc2Cl)s1 | 35* | -7 | i | -1% | -16% | -5%
CCOC(=O)c1ccccc1NC(=O)CSc1nc2ncccc2o1 | 7 | / | i | 2µM* | 8% | -1%
Cc1ccc(Cn2ccnc2SCC(=O)Nc2nc3ccccc3s2)cc1 | -11 | / | / | -33% | / | 11µM*
C/C(=N\NC(=S)NC(C)C)c1ccccc1OC(F)F | -8 | -4 | i | 12% | -19% | -9%
O=C(NNC1=C(C(=O)C(F)(F)F)CCC1)c1ccccc1O | -2 | ? | i | -78% | -27% | ?
COc1ccccc1CNc1nc(NC(C)C)nc2cc(-c3ccccc3)sc12 | -19 | -64* | 14µM* | 13µM* | 20µM* | ?
CCOCCCNC(=O)C(=O)Nc1c2c(nn1-c1ccc(OC)cc1)CSC2 | 2 | / | i | -6% | 11% | 2%
Cc1cc(C)cc(Cn2cc(CN3CC(N4CCCC4)CS3(=O)=O)nn2)c1 (centres undefined) | -1 | 7 | i | / | 9% | /
CN1C(=O)CC(C)(c2ccccc2)C1=O (centres undefined) | 7 | / | i | / | 6% | /
CC[N+](C)(C)c1ccc(/C=C/c2ccc3ccccc3n2)cc1 | / | / | / | -56% | / | 6.3µM*
Oc1ccccc1N=Nc1ccccc1O | 2 | 8 | 0.89µM* | -31% | / | ?
CCC(=O)N1CCN(c2ccccc2NC(=O)Cc2ccc(Cl)cc2)CC1 | -4 | -74* | i | -25% | -16% | ?
O=C(Nc1nc(-c2cc3ccccc3o2)cs1)c1ccc(S(=O)(=O)N2CCCC2)cc1 | 1 | -5 | i | -20% | ? | -31%
Oc1ccc(Nc2nc(N3CCCC3)c3ccccc3n2)cc1 | -1 | -71* | ? | 11µM* | ? | ?
O=C(c1cccc([N+](=O)[O-])c1)N1CCN(C/C=C/c2ccccc2)CC1 | 32* | -11 | i | 7% | -6% | ?
CCC1CCCCN1C(=O)c1nn(-c2ccc(C)cc2)c(=O)c2c1c1ccccc1n2C (centres undefined) | -12 | / | i | 5% | -10% | -12%
CCC(=O)Nc1cccc(-c2nnc(SCC(=O)c3ccccc3)n2C)c1 | -8 | -52* | i | -14% | 36% | -13%
Oc1ccc(-c2csc(-c3c[nH]c4ccccc34)n2)c(O)c1 | -3 | 0 | i | -12% | 142% | -30%
SMILES | DRD3 agonist | DRD3 antagonist | S2 tox | HepG2 viability | ATXN2 expr inh | TGFb inhibitor
Cc1c(C2Nc3ccccc3NC3=C2C(=O)CC(C)(C)C3)cnn1C (centres undefined) | -3 | -71* | i | -1% | -11% | -11%
Cc1ccc(SC(CC(=O)c2ccc(F)cc2)C(=O)O)cc1 (centres undefined) | -1 | 0 | i | -12% | -17% | 3%
NCCO/C=C/[C@H](N)C(=O)O | -9 | / | / | / | / | /
COc1ccc(-n2nc3c(c2NC(=O)C24CC5CC(CC(C5)C2)C4)CS(=O)C3)cc1 (centres undefined) | -3 | -56* | i | -2% | -7% | 20%
CC(C)N1CCc2c(sc(NC(=O)c3ccc(S(=O)(=O)N(C)C4CCCCC4)cc3)c2C(N)=O)C1 | -17 | / | / | -102% | / | ?
Cc1sc2ncnc(SCC(=O)N3CCN(C(=O)c4ccco4)CC3)c2c1C | 14 | 11 | i | -20% | -16% | -28%
CC(=O)NN1C(=O)/C(=C/c2ccc(Br)o2)SC1=S | 1 | 1 | i | 22% | -6% | 32%
O=C(Oc1ccc(NC2=C(Cl)C(=O)c3ccccc3C2=O)cc1)c1ccc([N+](=O)[O-])cc1 | -2 | -2 | ? | 4% | / | -9%
CCS(=O)(=O)N1CCc2cc(C(=O)NCc3ccccc3Cl)ccc21 | -8 | / | i | -6% | 10% | 18%
O=C(OCn1ncc(Cl)c(Cl)c1=O)c1cccc(C(F)(F)F)c1 | -6 | -71* | / | 7.1µM* | ? | ?
COC(=O)c1nc(NC(=O)c2ccccc2Cl)n[nH]1 | 6 | -60* | i | 6% | -4% | -15%
COc1ccccc1N1CCN(C(=O)CSc2nc3ccccc3nc2Cc2ccc(C)cc2)CC1 | 34* | / | / | 3% | / | 0%
c1ccc(CN2CCc3[nH]c4ccccc4c3C2)cc1 | -11 | -97* | i | -3% | -23% | ?
O=C(OCn1ncc(Br)c(Br)c1=O)c1ccccc1Cl | -33 | -88* | 10µM* | 18µM* | 7.9µM* | 13µM*
CN1CCN(C2=C(NS(=O)(=O)c3ccccc3)C(=O)c3ccccc3C2=O)CC1 | -4 | -12 | i | -47% | -27% | ?
Cc1ccc(Cl)c(OCC(O)CNC(C)(C)C)c1 (centres undefined) | / | / | i | / | -8% | /
C=C1c2c(Cl)ccc(O)c2C(O)=C2C(=O)[C@]3(O)C(O)=C(C(N)=O)C(=O)[C@@H](N(C)C)[C@@H]3[C@@H](O)[C@H]12 | 4 | / | i | / | / | /
COc1cccc2sc(Nc3nnc(-c4ccc(F)cc4)o3)nc12 | 10 | 21 | / | 13µM* | ? | -23%
CCCCn1c2c(c(=N)c3c1CCC3)CCC2 | -5 | 18 | i | 4% | ? | ?
